The values that follow come from the supplement of paper PMC10121225.

The structures appear in SMILES notation.
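Note: immunostained co-cultures imaged by high-content microscopy, Z-score per plate against mean and SD of 0.1% DMSO wells, compounds added on differentiation day 18, analysed day 21.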

This assay has as its system hN + hpA co-culture (H1 iNGN2 human neurons + human primary astrocytes). The assay is described as follows: presynaptic density (SYNAPSIN1 puncta per MAP2 neurite area), Z-score vs DMSO controls; higher = more presynaptic puncta (synapse-promoting). The conditions noted are these: 3 µM; 72 h.
Consider `CCN[C@H]1CN(CCCOC)S(=O)(=O)c2sc(S(N)(=O)=O)cc21` [Brinzolamide], for which the “presynaptic density (Z-score)” value was -0.474.
For the compound `Cc1cc(Nc2ncc(Cl)c(Nc3ccccc3S(=O)(=O)C(C)C)n2)c(OC(C)C)cc1C1CCNCC1`, the “presynaptic density (Z-score)” value came to 0.147.
For `COc1cc(F)c(F)c(Nc2ccc(I)cc2F)c1NS(=O)(=O)C1(CC(O)CO)CC1` (centres undefined) [Refametinib (RDEA119], the “presynaptic density (Z-score)” value came out at 0.433.
Next, `CCOC(=O)N1CCC(=C2c3ccc(Cl)cc3CCc3cccnc32)CC1` [Loratadine]: 1.78; `COC1CCN(C(=O)c2cc(Cc3n[nH]c(=O)c4ccccc34)ccc2F)CC1`: 0.144.
On to `Cc1cc2c(cc1CC(=O)c1sccc1S(=O)(=O)Nc1onc(C)c1Cl)OCO2` [Sitaxentan sodium], for which the “presynaptic density (Z-score)” value is -0.569.
Regarding `COc1ccc(CNCc2cccc3ccccc23)cc1`, the “presynaptic density (Z-score)” value was -1.02.
As for `COCCOc1ccc2c(c1)ncn2-c1ccc2cccc(N3CCC(N)CC3)c2n1`, the figure is -0.271; as for `O=S(=O)(NCCNCC=Cc1ccc(Br)cc1)c1cccc2cnccc12`, -0.0684.
Take `CCN1CCCC1CNC(=O)c1cc(S(N)(=O)=O)ccc1OC` (single isomer, unassigned; (-)) [(-)-Sulpiride]: the “presynaptic density (Z-score)” value was -1.09.
`CCN(Cc1ccncc1)C(=O)C(CO)c1ccccc1` (centres undefined) [Tropicamide]: the “presynaptic density (Z-score)” value was -0.597.
Take `CS(=O)(=O)N1CCN(Cc2cc3nc(-c4cccc5[nH]ncc45)nc(N4CCOCC4)c3s2)CC1` [GDC 0941 bismesylate]: the “presynaptic density (Z-score)” value stood at 1.26.
Next, `CC(C)c1onc(-c2c(Cl)cccc2Cl)c1COc1ccc(/C=C/c2cccc(C(=O)O)c2)c(Cl)c1`: -0.576.
With `CCN(CC)CC(=O)Nc1c(C)cccc1C`, the “presynaptic density (Z-score)” value was 0.846.
